Measured values published in PubChem BioAssay (NCI).
About 83,000 compounds went through this panel and 20% of them were active in at least one assay; those are over-represented in the sample as a whole.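 Percent growth is the endpoint: 0 to 100 indicates growth inhibition (40 means 60% inhibition), 0 means no net growth, and negative values indicate cell death.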 The source made the active and inactive calls. How the source made its calls: active means growth percent below 10; inactive means the rest.

How the values were obtained:
Assay in all cases: NCI-60 one-dose screen, 48 h (100 = growth as untreated, 0 = no growth, -100 = all killed)
Conditions in all cases: 10 µM unless noted
NCI-H23 lung = test system: NCI-H23 lung
NCI-H226 lung = test system: NCI-H226 lung
NCI-H322M lung = test system: NCI-H322M lung
HOP-62 NSCLC = test system: HOP-62 NSCLC
NCI-H460 lung = test system: NCI-H460 lung
HOP-92 NSCLC = test system: HOP-92 NSCLC
NCI-H522 lung = test system: NCI-H522 lung
A549/ATCC NSCLC = test system: A549/ATCC NSCLC
786-0 renal = test system: 786-0 renal
COLO 205 colon = test system: COLO 205 colon
DU-145 prostate = test system: DU-145 prostate
K-562 leukemia = test system: K-562 leukemia
MALME-3M melanoma = test system: MALME-3M melanoma
MDA-MB-231 breast = test system: MDA-MB-231 breast
RXF 393 renal = test system: RXF 393 renal
SF-268 CNS = test system: SF-268 CNS
SF-295 CNS = test system: SF-295 CNS
SF-539 CNS = test system: SF-539 CNS
UACC-257 melanoma = test system: UACC-257 melanoma
M14 melanoma = test system: M14 melanoma

Measured: growth

O=C(Cn1c(-c2ccccc2)nc2ccccc21)N=Nc1c(O)[nH]c2ccc(Cl)cc12
active: NCI-H226 lung -62.1% | NCI-H322M lung 5% | HOP-62 NSCLC -58.6% | NCI-H460 lung 3.44% | HOP-92 NSCLC -41.7% | A549/ATCC NSCLC 6.42% | 786-0 renal -18.5% | COLO 205 colon -40.3% | DU-145 prostate 6.32% | MALME-3M melanoma 5.8% | MDA-MB-231 breast -42% | RXF 393 renal -63.8% | SF-268 CNS 7.18% | SF-295 CNS -40% | SF-539 CNS -46.6%
inactive: NCI-H23 lung 20.8% | NCI-H522 lung 40.5% | K-562 leukemia 10.6% | UACC-257 melanoma 36.5% | M14 melanoma 14.9%

CN(C)c1nc(NCCNS(=O)(=O)c2ccc(C3=Nc4c(N)nc(N)nc4NC(c4ccc(C(F)(F)F)cc4)C3)cc2)nc(N2CCOCC2)n1 (stereo not given)
active: HOP-92 NSCLC -17% | COLO 205 colon -14.2% | K-562 leukemia 9.12%
inactive: NCI-H23 lung 74% | NCI-H226 lung 54.1% | NCI-H322M lung 84.2% | HOP-62 NSCLC 51.8% | NCI-H460 lung 35.6% | NCI-H522 lung 35% | A549/ATCC NSCLC 40.2% | 786-0 renal 20.2% | DU-145 prostate 61.8% | MALME-3M melanoma 60.3% | MDA-MB-231 breast 38.5% | RXF 393 renal 16.6% | SF-268 CNS 38.6% | SF-295 CNS 45.5% | SF-539 CNS 34.3% | UACC-257 melanoma 52.9% | M14 melanoma 28%

FC(F)(F)c1cc2c(Cl)ncnc2n1CCN1CCOCC1
active: NCI-H522 lung -80.3% | K-562 leukemia 0.361%
inactive: NCI-H23 lung 62.9% | NCI-H226 lung 91.4% | NCI-H322M lung 74.9% | HOP-62 NSCLC 91.5% | NCI-H460 lung 86% | HOP-92 NSCLC 107% | A549/ATCC NSCLC 92.3% | 786-0 renal 99.3% | COLO 205 colon 79.5% | DU-145 prostate 73.6% | MALME-3M melanoma 88.1% | MDA-MB-231 breast 56.4% | RXF 393 renal 100% | SF-268 CNS 64.5% | SF-295 CNS 86.7% | SF-539 CNS 87% | UACC-257 melanoma 75.5% | M14 melanoma 44.9%

CCC(=O)c1cc(C(=O)OC)c2ccc3c4ccccc4ccc3n12
inactive: NCI-H23 lung 85.2% | NCI-H226 lung 50.4% | NCI-H322M lung 93.5% | HOP-62 NSCLC 65.4% | NCI-H460 lung 26.1% | HOP-92 NSCLC 88.7% | NCI-H522 lung 102% | A549/ATCC NSCLC 67.9% | 786-0 renal 66.8% | COLO 205 colon 80.5% | DU-145 prostate 93.5% | K-562 leukemia 91.5% | MALME-3M melanoma 71.9% | MDA-MB-231 breast 69.9% | RXF 393 renal 82.1% | SF-268 CNS 89.3% | SF-295 CNS 77.6% | SF-539 CNS 88.2% | UACC-257 melanoma 99.7% | M14 melanoma 105%

CCOc1ccccc1NC(=O)N/C(N)=N/c1nc2ccccc2s1
inactive: NCI-H23 lung 12.6% | NCI-H226 lung 33.9% | NCI-H322M lung 35.9% | HOP-62 NSCLC 33.6% | A549/ATCC NSCLC 13.6% | 786-0 renal 12.9% | K-562 leukemia 10.1% | MALME-3M melanoma 42% | RXF 393 renal 48.7% | SF-268 CNS 27.3% | UACC-257 melanoma 52.2% | M14 melanoma 13.4%
active: NCI-H460 lung 6.47% | HOP-92 NSCLC -13.4% | NCI-H522 lung -39.8% | COLO 205 colon -78.1% | DU-145 prostate -4% | MDA-MB-231 breast 0.962% | SF-295 CNS 3.78% | SF-539 CNS -27.7%

CC1CCc2c(sc3nc(SCC(=O)c4cccc(Br)c4)n(-c4ccccc4)c(=O)c23)C1 (stereo not given)
inactive: NCI-H23 lung 11.3% | NCI-H226 lung 19.7% | NCI-H322M lung 74.5% | HOP-62 NSCLC 39.9% | NCI-H460 lung 55% | HOP-92 NSCLC 44% | NCI-H522 lung 40.3% | A549/ATCC NSCLC 92.3% | 786-0 renal 18.8% | COLO 205 colon 25.3% | DU-145 prostate 20.3% | K-562 leukemia 43.3% | MALME-3M melanoma 97.5% | MDA-MB-231 breast 32.3% | RXF 393 renal 90.9% | SF-268 CNS 64.9% | SF-295 CNS 47.2% | SF-539 CNS 18.3% | UACC-257 melanoma 91.1% | M14 melanoma 55.4%

O=C(N/N=C/c1ccc(Cl)o1)c1[nH]c2ccc(Br)cc2c1-c1ccccc1
inactive: NCI-H322M lung 26.3% | UACC-257 melanoma 17%
active: NCI-H23 lung -29.7% | NCI-H226 lung -42.1% | HOP-62 NSCLC -48.3% | NCI-H460 lung -70.8% | HOP-92 NSCLC 9.01% | NCI-H522 lung -59.8% | A549/ATCC NSCLC -23.2% | 786-0 renal -57.7% | COLO 205 colon -39.9% | DU-145 prostate -49.1% | K-562 leukemia 8.31% | MALME-3M melanoma 2.82% | MDA-MB-231 breast -69.9% | RXF 393 renal -62.6% | SF-268 CNS 3.21% | SF-295 CNS -19.3% | SF-539 CNS -97.2% | M14 melanoma -3.48%
